Screens from PubChem BioAssay.
Sampled rows, rich in hits. Any-hit rate of the full collection: about 0.71%.
PI4K2A block – blocks human PI4K2A kinase activity. Q9BTU6. purified PI4K2A, ADP-Glo luminescence, 1 h; active compounds read low. hit rate 0.13% among 420,000. activity change, negative = inhibition, % at 76.9 µM; in the data active means activity change below about -50%; inconclusive means mostly about -30% to -49%;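 further: -100% = wells without enzyme as full effect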
Target sequence (Q9BTU6 whole entry, looked up): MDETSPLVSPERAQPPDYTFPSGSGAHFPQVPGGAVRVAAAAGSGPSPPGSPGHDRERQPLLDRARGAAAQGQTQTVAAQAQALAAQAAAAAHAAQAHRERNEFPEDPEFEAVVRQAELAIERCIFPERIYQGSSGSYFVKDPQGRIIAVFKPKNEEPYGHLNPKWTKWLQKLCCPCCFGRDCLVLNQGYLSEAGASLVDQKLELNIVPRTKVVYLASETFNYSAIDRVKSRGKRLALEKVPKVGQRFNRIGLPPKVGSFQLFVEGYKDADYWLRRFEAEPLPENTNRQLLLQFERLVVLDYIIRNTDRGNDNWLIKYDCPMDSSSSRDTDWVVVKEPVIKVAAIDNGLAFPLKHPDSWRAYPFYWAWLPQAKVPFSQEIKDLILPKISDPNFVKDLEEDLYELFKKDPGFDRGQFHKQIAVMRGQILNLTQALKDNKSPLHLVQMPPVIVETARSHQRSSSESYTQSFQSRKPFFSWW
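In this quantitative HTS, ADP production by PI4K2A was quantified luminescently after 1 h at ambient temperature; 100 microM adenosine served as plate-quality control.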
FBPA coupling cs – inhibits coupling enzyme system, counter-screen for aldolase hits; AID 2472; activity change, negative = inhibition, % at 58.2 µM, hits read low; hit rate 0.67% among 290,000; coupling enzyme system counterscreen, AmpLite Red fluorescence; in the data active means activity change below about -30%
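Counterscreen lacking aldolase: glyceraldehyde-3-phosphate coupling-enzyme reagent preincubated 10 min at RT with compound (at 57.5 uM final), then substrate/coupling system with AmpLite Red added; fluorescence read at 525/598 nm after 20 min RT.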
USP1-UAF1 inh – USP1/UAF1 (human) deubiquitinase inhibition; recombinant USP1/UAF1, Ub-Rhodamine cleavage fluorescence; O94782; Potency, µM (highest dose often 57.1 µM), for inactives: top-dose activity change, negative = inhibition, usual class: inhibitors; AID 743255; hit rate 0.23% among 390,000; further: potency means the concentration at half of the fitted maximal effect; nearly all actives have a fitted effect of over 60% in size
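Step one: compound is pinned into 1nM USP1/UAF1 in HEPES pH 7.8 buffer with TCEP. Step two: 15 min room-temperature incubation. Step three: Ub-Rho (150nM final) starts cleavage, tracked by fluorescence over six one-minute reads.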
GALK inh – galactokinase (human) inhibition. P51570. Purified GALK, Kinase-Glo residual ATP luminescence. Potency, µM (titrated, usually from 57.5 µM), for inactives: top-dose activity change, negative = inhibition, most hits filed as inhibitors. hit rate 0.007% among 270,000. AID 1868; further: potency means the concentration at half of the fitted maximal effect
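ATP-depletion format; final 35 uM ATP, 100 uM D-galactose, 5 nM enzyme; pH 8.0 HEPES/Mg2+ buffer; 60 min RT; luminescence read 10 min after detection reagent.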
Eya2 phos inh – inhibitors of human Eya2 phosphatase activity; O00167; recombinant Eya2, OMFP fluorescence dephosphorylation (OMFP is methylfluorescein phosphate); Potency, µM (highest dose often 76.9 µM), for the others: at the top dose activity, negative = inhibition, most hits filed as inhibitors; hit rate 0.006% among 330,000; AID 488837; further: potency means the concentration at half of the fitted maximal effect
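Eya2 (0.2 uM) preincubated 10 min at ambient with compound, then OMFP substrate added at 50 uM; 10 min reaction in 50 mM HEPES pH 7.5, 50 mM NaCl, 5 uM MgCl2, 0.05% BSA, 1 mM DTT. Fluorescence read at Ex 485/Em 525 nm.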
USP2a inh – blocks human ubiquitin-specific protease USP2a | Potency, µM (titrated, usually from 38.3 µM), inactives show at the top dose activity change, negative = inhibition, usual class: inhibitors | O75604 | USP2 core, Ub-CHOP2 coupled fluorogenic reporter, 485/531 | hit rate 0.01% among 330,000;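 further: potency means the concentration at half of the fitted maximal effect; plate controls were DMSO wells for no effect and full inhibition by NEM control for full effect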
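Cell-free coupled assay: 10nM USP2 core preincubated 30min RT with compound in Tris-HCl pH 8.0/CaCl2/CHAPS buffer, then 25nM Ub-CHOP2 and 25nM reporter substrate; fluorescence (Ex 485/Em 531) read after 60min RT, normalized to NEM inhibition, concentration-response curves fitted.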
An asterisk follows results filed as active; ? = inconclusive; / = no result given. Unless noted, the call rests on the fitted dose curve; in most records, active means well fitted curve in the direction sought with a large enough effect; inconclusive means small, poorly fitted or top-dose-only effect, or another doubt; inactive means no such curve, though single readings can be large; an effect the other way counts as inactive or inconclusive. Unless noted, on the % scale 0 is the no-effect control and ±100 the full control effect.

SMILES	PI4K2A block	FBPA coupling cs	USP1-UAF1 inh	GALK inh	Eya2 phos inh	USP2a inh
O=c1cc2oc3cc(O)c(O)cc3c(-c3ccccc3O)c-2cc1O	-8	-24	?	1%	?	?
CCOc1ccc(C(c2c(C)[nH]n(-c3ccccc3)c2=O)c2c(C)[nH]n(-c3ccccc3)c2=O)cc1OC	-58*	/	-26%	/	/	/
Cc1ccc(-n2nc3c(c2NC(=O)c2ccc(Br)o2)CSC3)c(C)c1	2	-35*	-11%	-1%	6%	-2%
CN1C(=O)/C(=C/C=C2/CCCN2C)N(C)C1=S	-1	-42*	-26%	12%	2%	2%
CCOc1cc(N2CCOCC2)c(OCC)cc1NC(=O)Cc1cccc(OC)c1	16	-1	-6%	2%	-1%	0%
COc1ccccc1N1CCN(CC(O)COc2cc(OC)c(OC)c(OC)c2)CC1 (centres undefined)	3	/	/	/	/	/
O=c1[nH]c(=O)n([C@H]2O[C@H](CO)[C@@H](O)[C@@H]2O)cc1/C=C\Br	0	/	/	/	/	/
NC(=O)c1c(NC(=O)c2c(F)cccc2F)sc2c1CCN(Cc1ccccc1)C2	-5	2	?	/	13%	1%
Oc1ccc(C=Nc2ccc3ncccc3c2)c(O)c1	/	-52*	/	2%	12%	-3%
COCCCn1[nH]c2c3c(ccc2c1=O)C(=O)c1ccccc1C3=O	-13	-49*	-22%	-1%	10%	2%
CC(=NNC(=S)N1CCC1)c1ccccn1	-60*	/	0%	/	/	/
Cn1c2c(c(=O)n(C)c1=O)[C@@]1(C(=O)Nc3ccccc31)C(C#N)=C(N)O2	6	-50*	-17%	4%	-2%	3%
CCN1C(=O)[C@H]2[C@H]3[C@H](O)[C@H](O)C/C(=N/O[C@@H]4O[C@@H](COC(C)=O)[C@@H](OC(C)=O)[C@@H](OC(C)=O)[C@H]4OC(C)=O)[C@@H]3CC[C@@H]2C1=O	/	3	/	/	/	/
Cc1[nH][nH]c(=O)c1C(c1ccc(-c2cccc(C(=O)O)c2)o1)c1c(C)[nH][nH]c1=O	?	-31*	?	0%	14%	5%
CCCNC(=O)OC[C@@H]1O[C@H](CCON=C(C)C)C=C[C@@H]1Oc1ccc(OC)cc1	/	0	/	/	/	/
Cc1ccc(S(=O)(=O)OCC2CN3C(CCC(C)C3c3ccc(Br)cc3)C(=O)O2)cc1 (centres undefined)	/	-3	/	/	/	/
O=C(O)c1ccc2nc(-c3ccco3)c(-c3ccco3)nc2c1	-14	-35*	-26%	2%	1%	1%
COc1ccc2c(c1)C1=C(CC2)C(c2ccc(C)cc2)NC(=S)N1 (centres undefined)	-1	-3	1%	-1%	7%	-17%
Cc1cc(=O)oc(C)c1C(=O)O	1	3	6%	0%	-10%	0%
CC(=Nc1ccc(C)cc1C)c1sc2ccccc2c1O	-7	-6	35µM*	0%	0%	-1%
Cc1nnc(NC(=O)c2sc3nc(-c4cccs4)cc(C(F)(F)F)c3c2N)s1	1	6	-9%	-4%	21%	1%
Cc1ccc(S(=O)(=O)/N=C2/C=C(C3C(=O)CC(C)(C)CC3=O)C(=O)c3ccccc32)cc1	-23	-48*	?	0%	-20%	-2%
O=S(=O)(Nc1cc(Sc2cccc3cccnc23)c(O)c2ccccc12)c1ccc(F)cc1	2	-53*	-23%	0%	1%	-8%
CCc1nc2ccc(C(=O)N3CCN(c4ccccc4)CC3)cc2nc1CC	1	/	-21%	-2%	-9%	-1%
CCCc1cc(=O)[nH]c(SCC(=O)NC2CCCc3ccccc32)n1 (centres undefined)	1	-38*	-17%	8%	-27%	0%
SMILES	PI4K2A block	FBPA coupling cs	USP1-UAF1 inh	GALK inh	Eya2 phos inh	USP2a inh
Nc1ccc(N)c(C(=O)O)c1	-66*	-34*	20µM*	-1%	-7%	?
O=c1[nH]c(Nc2ccccc2)cc2ccccc12	?	-6	2.5µM*	?	?	6%
CN(C)CCOC1=Cc2ccccc2Sc2ccc(Cl)cc21	-1	/	/	/	/	/
COc1ccc(CNc2nc(-c3ccc(N(C)C)cc3)nc3ccccc23)c(OC)c1	/	-37*	/	/	/	/
CC(=O)N1CC=C2C(C#N)=C(N)C(C#N)(C#N)[C@H](c3ccoc3)[C@H]2C1	3	-6	-17%	-3%	-28%	3%
COC(=O)c1cc(Cl)ccc1OC	3	/	/	/	/	/
